In PubChem BioAssay AID1117319 (Southern Research Institute, 2015):
Where “and” joins values, the source holds several entries; their conditions need not be identical. Equal entries are not always repeated. Hit rate of the full screen: of about 260,000 compounds, about 1,500 (0.58%) were called active. Roughly 5% stayed inconclusive and do not appear here.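 The calls were made as follows: active = inhibition above a set limit at one or more doses, reproduced on every date tested; inconclusive = results disagree between test dates, or hit never tested in dose response; inactive = the rest.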 The list is a sample of the results. Measured potencies and affinities stand elsewhere.

Target: Virion infectivity factor (Human immunodeficiency virus type 1 group M subtype B (isolate BH10)) + Virion infectivity factor (Human immunodeficiency virus type 1 group M subtype B (isolate BRU/LAI)) + Virion infectivity factor (Human immunodeficiency virus type 1 group M subtype B (isolate PCV12)) + Virion infectivity factor (Human immunodeficiency virus type 1 group M subtype B (isolate HXB2)) + DNA dC->dU-editing enzyme APOBEC-3G (Homo sapiens) (UniProt P69720+P69721+P69722+P69723+Q9HC16)
Test: inhibitors of Vif binding to APOBEC3G peptide, primary screen, biochemical, TR-FRET, GST-Vif 1-94, biotin-A3G peptide, dose response retest (AID 1117319);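 also: Vif residues 1-94 fused to GST binding biotinylated APOBEC3G peptide 110-148; 0% = full assay without inhibitor and 100% = GST in place of GST-Vif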
Details: hits give high values

inhibition, inactive:
COc1ccc(-c2nc(SC(CC(=O)NCCO)c3cccs3)n[nH]2)cc1 (stereo not given) -4.6%, Cc1ccc(-c2nnc(N3CCOCC3)c3ccccc23)cc1S(=O)(=O)N(C)C -45.2%, Cc1nc(NCCc2ccccc2)c2nnn(Cc3ccccc3)c2n1 -8.97%, COc1ccc(CC(=O)NCc2ccccc2F)cc1S(=O)(=O)N1CCOCC1 -8.33%, Cc1ccccc1NC(=O)Cc1nc(COC(=O)COc2cccc(C)c2C)cs1 -1.31%, Cc1ccc(-c2nn[nH]n2)o1 -6.6%, COCCNC(=O)/C(C#N)=C/c1ccc(OC(=O)c2cccs2)c(OC)c1 12.9%, COCCNC(=O)/C(C#N)=C/c1cccc(/C=C(\C#N)C(=O)NCCOC)c1 -1.66%, CCCN1C2CCCC1CC(NC(=O)c1ccccc1Br)C2 (stereo not given) -0.94%, COc1cc(C2NC(=O)NC3=C2C(=O)OC3)cc(OC)c1OC (stereo not given) -6.88%, Cn1cc(C(=O)Nc2ccc(Cl)cc2)c(C(F)(F)F)n1 -6.34%, COc1ccc(NCc2ccc([N+](=O)[O-])s2)cc1 -7.61%, CCCN1C(=O)/C(=C/c2ccc(C)s2)NC1=S 1.31%, Cc1ccc(/C=C2/NC(=O)N(Cc3ccc(Br)cc3)C2=O)o1 18.3%, COc1ccc(Sc2ccc(/C=C3\C(=O)NN(c4ccccc4)C3=O)o2)cc1 27.1%, CCN1C(=O)/C(=C/c2ccc(C)s2)NC1=S 20.4%, COc1ccc(NC(=O)CCC(=O)N/N=C/c2ccc([N+](=O)[O-])s2)cc1 23.7%, CC(=O)c1sc(NC(=O)c2ccc(F)cc2)nc1-c1ccccc1 -5.82%, C[C@@H](CO)NC(=O)c1ccc2c3n(nc2c1)-c1ccccc1CO3 -3.9%, COc1cccc(CN2CCC(n3nccc3NC(=O)C3CC3)CC2)c1 3.21%, CCCN1CCN(CC(O)COC(c2ccc(OC)cc2)c2ccc(OC)cc2)CC1 (stereo not given) 3.65%, Cc1cccc(NC(=O)c2sc3nc(-c4ccc(F)cc4)cn3c2C)n1 -26.2%, O=C(NC(=S)Nc1ccccc1N1CCCC1)c1cccc(F)c1 5.9%, COc1cc(/C=N/Nc2nc(=O)[nH]nc2C)cc([N+](=O)[O-])c1O 5.18%, O=C(NC1CCCCC1)c1ccccc1NC(=O)C1CC(=O)N(c2ccc(Cl)cc2)C1 (stereo not given) 31.5%, C/C(O)=c1/ccc2cccc3nc(C)nc1c23 32.6%, NNc1nc(C(F)(F)F)nc2ccccc12 -3.12%, Cc1ccc(S(=O)(=O)NC2CCCCC2)cc1C(=O)N1CCC(C(N)=O)CC1 -4.11%, Cc1ccc(/C=C2\Oc3c(ccc(O)c3CN3CCN(CCO)CC3)C2=O)cc1 -6.62%, CCN1CCN(Cc2c(O)ccc3c2O/C(=C\c2ccccc2)C3=O)CC1 -1.46%, CCc1ccc(/C=C2\Oc3c(ccc(O)c3CN3CCN(C)CC3)C2=O)cc1 29.7%, CC(C)(C)c1ccc(/C=C2\Oc3c(ccc(O)c3CN3CCN(CCO)CC3)C2=O)cc1 2.03%, COCCN(CCOC)Cc1c(O)ccc2c1O/C(=C\c1ccco1)C2=O 25.4%, COc1ccccc1-c1coc2c(CN3CCCC(C)C3)c(O)ccc2c1=O (stereo not given) -11.2%, C=CCN1C(C(=O)c2ccccc2)=C(OC(=O)COc2ccccc2)c2ccccc2S1(=O)=O -2.45%, COc1cc(OC)cc(-c2cc(N3C(=O)Nc4ccccc4N3O)n[nH]2)c1 2.06%, CCN(CC)CCCC(C)Nc1nccc2cccc(Cl)c12 (stereo not given) -1%, C=CCn1c(SCC(=O)NCCCC(=O)OCC)nc2scc(-c3ccco3)c2c1=O -13%, C=CCn1c(SCC(=O)NCCOC)nc2scc(-c3ccco3)c2c1=O 27.8%, Cc1onc(-c2c(F)cccc2Cl)c1C(=O)Nc1nnc(-c2ccccc2)s1 -20.2%, Cc1onc(-c2c(F)cccc2Cl)c1C(=O)Nc1nccs1 -2.44%, CCN1CCN(C(=O)c2ccc(CSc3ccc(C)cc3)cc2)CC1 -0.41%, O=C(Cn1c(=O)oc2ccccc21)Nc1ccc(S(=O)(=O)N2CCCCC2)cc1 16%, O=Cc1cccc(OCc2cccc3ccccc23)c1 -9.48%, c1ccc(Cc2nnc3n2CCCCC3)cc1 -1.19%, c1ccc2c(c1)CCCN2Cc1nnnn1C1CCCC1 4.12%, CSc1ccccc1NC(=O)CN(C)C(=O)c1c(C)nn(Cc2ccccc2)c1C 0.13%, CCc1ccc(NS(=O)(=O)c2ccc3[nH]cc(C(=O)N(C)Cc4ccco4)c(=O)c3c2)cc1 6.93%, CN(Cc1ccco1)C(=O)c1c[nH]c2ccc(S(=O)(=O)Nc3ccc4c(c3)OCCO4)cc2c1=O 11.3%, CC(C)N(C(=O)[C@H]1C[C@H](CC(=O)NCCN2CCOCC2)C(=O)N2CCc3c([nH]c4ccc(Cl)cc34)[C@]12C)C(C)C -2.31%, C=CCn1c(COc2ccccc2F)nnc1SCC(=O)NC(=O)NCc1ccco1 13.7%, C=CCn1c(COc2cccc(C)c2)nnc1SCC(=O)NC(=O)NCc1ccco1 3.84% and 20.2%, CC(C)(C)NC(=O)/C=C/c1cccs1 -6.7%, COc1ccc(/C=C2/C(=O)N=C(N)N2C)cc1OC -1.18%, CC(=O)c1ccc(Sc2nnnn2-c2ccccc2)c([N+](=O)[O-])c1 7.06%, COC(=O)c1ccc(Sc2nnnn2-c2ccccc2)c([N+](=O)[O-])c1 4.9%, Cc1csc(NC(=O)Cc2ccccc2[N+](=O)[O-])n1 -11%, CN(C(=O)CSc1nnc2ccccn12)C1CCS(=O)(=O)C1 (stereo not given) 5.32%, Cc1ccc(OCCCC(=O)Nc2ccc(S(N)(=O)=O)cc2)cc1 -3.06%, O=C1C=C(Nc2cccnc2)c2ccccc2C1=O -2.43%, O=C1C=C(Nc2ccccc2O)c2ccccc2C1=O 29.9%, O=[N+]([O-])c1ccc(Cl)c(/C=N/N2CCN(Cc3ccc(Cl)cc3)CC2)c1 -0.57%, CCOc1ccc(N/C(C)=C/C(=O)c2ccc(C)o2)cc1 1.46%, COc1cccc(C2Nc3ccc4ccccc4c3C3=C2C(=O)CCC3)c1O (stereo not given) -3.25%, CC1(C)CC(=O)C2=C(C1)c1c(ccc3ccccc13)NC2c1ccco1 (stereo not given) 7.86%, Cc1onc(-c2ccccc2Cl)c1C(=O)NCc1ccccn1 -1.21%, COC(=O)COC(=O)CC(CC(N)=O)c1ccccc1 (stereo not given) -2.81%, Cc1cc(C(=O)Nc2nc3c(C)cccc3s2)c(C)o1 17.4%, COC(=O)Nc1nc2c(C)cccc2s1 1.68%, Cc1c(C(=O)c2ccc([N+](=O)[O-])cc2)c(=O)n(C)c(=O)n1C -3.13%, CCC(=O)N1CCC2(CC1)Oc1ccc(F)cc1C(=O)C21CC(c2cccnc2)=NO1 (stereo not given) 3.73%, CCOC(=O)C(=O)Cc1nc2ccccc2s1 -1.72%, CCOC(=O)C(Cc1ccnnc1)=NO -0.8%, Cc1nc2sc(C(c3ccco3)N3CCN(c4ccc(F)cc4)CC3)c(O)n2n1 (stereo not given) 13.8%, Cc1cc(C(=O)CN2CCCC2)c(C)n1-c1ccc(Cl)cc1 1.44%, O=C(Oc1ccc2c(c1)C(=O)c1ccccc1CO2)c1ccccc1 1.85%, CC(=O)Oc1ccc2c(c1)C(=O)c1ccccc1CO2 7.33%, COc1ccc(CNC(=O)COC(=O)c2cccc(S(=O)(=O)N3CCOCC3)c2)cc1 10.9%, COc1ccc(NC(=O)c2cnc3n(c2=O)CCS3)cc1OC 10.7%, CCOc1ccc(/C=C(\C(=O)O)c2ccc(S(=O)(=O)N3CCOCC3)s2)cc1OC 28.4%, O=S(=O)(Cc1cc(Sc2ccc(Cl)cc2)nc(-c2ccccc2)n1)c1ccccc1 3.1%, CC1CN(Cc2ccco2)C(=S)NC1=O (stereo not given) 1.05%, O=C1CCN(Cc2ccco2)C(=S)N1 3.3%, O=C1C2C(C(=O)N1Cc1ccco1)C1C=CC2C12CC2 (stereo not given) -1.81%, O=C1CC(=O)N(Cc2cccs2)C(=O)N1 18%, COc1ccc(-n2c(=O)c(CCC(=O)N(C)Cc3cccs3)nc3ccccc32)cc1 -5.63%, COc1ccccc1NS(=O)(=O)c1ccc(C)c(C(=O)NCC2(N(C)C)CCCCC2)c1 -8.71%, Cc1nc2ccc(F)cc2cc1C(=O)NC(C)C -0.13%, CCOC(=O)c1cc2cc(OC)ccc2nc1C 4.64%, CCc1nc(NCc2ccc3c(c2)OCO3)c2oc3ccccc3c2n1 5.19%, CCNC(=O)CN(c1ccc(CC)cc1)S(C)(=O)=O -1.87%, Cc1nc(Nc2ccc(Cl)c(Cl)c2)sc1C(/C=C/c1ccc2c(c1)OCO2)=NNc1ccc([N+](=O)[O-])cc1[N+](=O)[O-] 0.47%, CCCN(CC(=O)Nc1ccccc1OC)C(=O)Cn1[nH]c(=O)c2ccccc2c1=O -0.74%, O=C(O)/C(=C\c1cccc(F)c1)c1ccc(S(=O)(=O)N2CCCC2)s1 18.6%, O=C(O)/C(=C\c1cccc(O)c1)c1ccc(S(=O)(=O)N2CCCC2)s1 14.8%
